Laboratory results taken from ChEMBL document CHEMBL3988442, “University of Dundee, Small-Polar-MMV Screening Library” (2021).
Out of some 48,000 compounds screened, about 13,000 (27%) showed an effect of 50% or more. Some of the results follow.

Tested on: Wolbachia pipientis
Experiment: Anti-Wolbachia Cell-Based Screen
Assay type: functional
Design: scale not given: in the data most compounds retested in dose-response had high values
Conditions: 5 µM

Compound	Percent Effect [%]
Cn1ccnc1COc1ccc(CSc2nncn2C2CC2)cc1	-10.32
O=C(CN1CCOC(Cn2cccn2)C1)Nc1nccs1 (stereo not given)	-0.2623
Cc1nn(C)c(Cl)c1C1CCCN1C(=O)c1cnc[nH]1 (stereo not given)	106.1
CC1=C[C@@H](CN2CCOCC2)[C@H](C(C)C)C[C@H]1Cc1nnc(C)o1	-6.193
Cc1cc(CC2COCCN(CCc3ccccc3)C2)ncn1 (stereo not given)	136.2
COC(=O)N1CCC(CNS(=O)(=O)c2cnn(C)c2)CC1	-8.062
O=C(C1CCCCC1)N1CCC(n2nc(-c3ccco3)ccc2=O)CC1	79.69
CCN1CC[C@@]2(C(=O)N(C)C)CCN(S(=O)(=O)c3ccccc3)CC[C@@H]12.O=C(O)C(F)(F)F	1.516
CC(C)NC(=O)C1CN(C(N)=O)Cc2ccnn2C1 (stereo not given)	-7.077
CC(=O)N(Cc1ncc(C)o1)C1CCN(CCc2cccs2)C1 (stereo not given)	95.79
Cc1ccccc1C(=O)N1CCOC2(CNCCOC2)C1 (stereo not given)	-17.32
Cc1ccc(-c2cnnc(NCC3(N4CCOCC4)CCCC3)n2)o1	10.34
CSc1nccn1-c1cccc(C(=O)NCCC(=O)NC(C)C)c1	87.94
COc1ccc(CNCc2c(C)nc3sc(C)cn23)c(OC)c1OC	49.47
COCC1CC2(CCN(CC3CC3)CC2)CN1c1ncccn1.O=C(O)C(F)(F)F.O=C(O)C(F)(F)F (stereo not given)	9.926
CN(CC1CC1)C(=O)c1cc2c(c(S(N)(=O)=O)c1)CCC2	-0.6394
O=c1n(CCNc2cccc3ccccc23)nc2ccccn12	88.07
O=C(Nc1ccccc1)C1CN(Cc2nccs2)CC12CCOCC2 (stereo not given)	-7.197
CN(C(=O)c1ccccc1Cl)C1CCN(c2ccccn2)CC1	11.04
O=C(c1ccc(Oc2cccnc2)cc1)N1CCN(CCO)CC1	6.053
N[C@@H]1CC[C@H](C(=O)NCc2ccc3nonc3c2)C1	-14.66
Cc1cccc2[nH]c(C3CCN(C(=O)c4cnc(O)cc4O)CC3)nc12	-25
COc1cccc2cc(CNC(C)(C)C(=O)N3CCC(O)CC3)oc12	-3.796
Cc1cc(CN[C@H](C(N)=O)[C@@H](C)O)c(C)s1	-13.15
CCN(CC(=O)NC(C)C)C(=O)c1csc(Cc2ccccc2)n1	-19.99

Compound	Percent Effect [%]
COCC(=O)N1CCN(Cc2coc(-c3cccc(F)c3)n2)CC1	-10.41
CN(Cc1cc2n(n1)CCCNC2)Cc1ccno1	-18.26
Cc1cnc(NCc2csc(C(C)C)n2)nc1-c1cnn(C)c1	93.26
O=C(O)c1nc(SCc2ccccc2)ncc1Br	220.2
CCc1cc(N[C@H](C(N)=O)[C@@H](C)CC)n2nccc2n1	-8.924
CC(=O)N1CCC(C(=O)NCc2cc[nH]n2)(c2ccccc2)CC1	107.6
CCc1nccn1C1CCCN(C(=O)c2ccnc(C)n2)C1 (stereo not given)	1.971
Fc1ccccc1CN1CCCN(c2ccc3cc[nH]c3n2)CC1	-2.258
CCOC(=O)CCCN1CCCC(C(=O)Nc2ccc(Cl)cn2)C1 (stereo not given)	-9.707
COc1ncccc1CNCc1c(C(C)C)nn(C)c1Cl	-10.74
Cc1nc2c(c(NCC(O)C(F)(F)F)n1)CCNCC2 (stereo not given)	-4.402
Cn1c(=O)c2cc(C(=O)NCc3ccncc3)ccc2n(C)c1=O	119.1
Cc1ccc(-c2[nH]c3ccccc3c2C(=O)O)c(C)c1	112.6
CN(C)CC1(O)CCCN(c2noc(-c3ccccc3)n2)CC1 (stereo not given)	-6.371
CN(Cc1ccc(-n2ccnc2)cc1)CC1CCCN1c1cccnn1 (stereo not given)	126.9
Cc1ccnn1C(C)C(=O)Nc1cc(-c2ccncc2)[nH]n1 (stereo not given)	16.43
O=C(Nc1ccccc1)c1ccc(NCc2ccncc2)nn1	-22.46
Cc1ccc(CNC(=O)NCc2cccnc2N(C)C)s1	-3.895
CN(C)CCN1CCO[C@@H]2CN(C(=O)Cc3ccsc3)CC[C@@H]2C1	102.6
COCCN1CCC(CNC(=O)Nc2ccc(-c3ccccc3)cc2)C1 (stereo not given)	-0.2028
Cc1cccc(C(=O)NCCCN2CCN(c3ccccc3)CC2)c1	0.2933
CCOc1ccc(NCc2cnc(N3CCN(C)CC3)nc2)cn1	-2.404
COc1cc(F)ccc1CC(=O)N1CC[C@H]2C(=O)NCCO[C@H]2C1	-55.09
CC(C)NC(=O)CN(C1CC1)C(C)C1CC1 (stereo not given)	-3.628
CCc1nncn1CCNC(=O)Nc1ccc2c(c1)CCCO2	-5.053

Compound	Percent Effect [%]
Cc1ccccc1SC1CCN(C(=O)C2CNCC(=O)N2)CC1 (stereo not given)	-16.36
CCc1ccccc1OCCN(C)C(=O)CCN1CCCO1	2.484
OC1CCCOC12CCN(c1ncccn1)CC2 (stereo not given)	8.98
COCCn1c(=O)n(Cc2ccccc2C)c2cc(C(=O)O)ccc21	-8.391
Cc1cc(C(=O)N(C)C(C)CC(C)C)on1 (stereo not given)	-13.06
Cc1nnc(CN2CCN(C)C3(CCC(=O)N(CCO)CC3)C2)s1 (stereo not given)	5.792
Cc1ccc(-c2c[nH]c([C@@H]3COCCN3Cc3cccnc3)n2)cc1	-11
COc1cnc(CN2CC(=O)N(c3ccc(C)cc3)CC2C)cc1O (stereo not given)	8.35
CC(C)c1nc(N2CCC(N3CCCC(O)C3)CC2)c2cnn(C)c2n1 (stereo not given)	109.7
CN(Cc1ccc(Br)s1)Cn1nc(-c2ccc(F)cc2)oc1=O	11.33
CS(=O)(=O)N1CCC2(CN(C(=O)c3cccnc3)C2)C1.O=C(O)C(F)(F)F	-8.829
COc1ccccc1C1(CNc2snc(Cl)c2C#N)CCCC1	-12.01
CCn1cc(CNc2ccc(N(C)CCOC)cn2)cn1	3.344
CCCS(=O)(=O)NCC1CCOc2ccccc2C1 (stereo not given)	-3.198
CC(C)N1CCC(Cc2cnc(-c3cccc(C(=O)O)c3)cn2)C1 (stereo not given)	-8.094
O=C(NCCCNC(=O)c1ccc(F)cc1F)c1cccc(O)c1	113.1
Cc1cc(Cc2ccccc2)cc(C2CCCNC2)n1 (stereo not given)	107.8
CCC(Nc1ncccn1)c1cccnc1 (stereo not given)	8.55
CCOCc1ccccc1NC(=O)NCC(C)(O)c1ccsc1 (stereo not given)	-1.013
Cc1ccc(Oc2ncccc2CNC2CCCCC2)cn1	-2.321
COC(=O)C(NC(=O)c1ccc(C)cc1C)c1cccnc1 (stereo not given)	2.23
Cc1cc(C)n(CCC(=O)N2CCC(c3nc(C(C)C)no3)CC2)n1	8.819
COc1c(CNC2CCN(c3ccccn3)CC2)c(C(C)C)nn1C	112.8
COc1cc(C(=O)NCCS(=O)(=O)N(C)C)c2ccccc2n1	5.496
CSc1nnc(C2CCN(C(=O)N3CCCC3)CC2)n1C(C)C	114
